About 79,000 compounds went through this panel and 15% of them were active in at least one assay; those are over-represented in the sample as a whole. Values without a mark were called inactive. Calls of active or inactive are those of the source. Cut-off read from the data, not from the text of the source: active = growth inhibition above about 70%; inactive = the rest.
How the values were obtained:
[1] = NCI Yeast Anticancer Drug Screen. Data for the rad50 strain (AID 155);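 note: 0% = growth of vehicle-only cultures of the same strain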; settings: S. cerevisiae rad50 strain growth inhibition; at 50.0 µM; stronger effect = higher value
How it was run: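 A DNA repair-deficient yeast mutant serves as the test organism; compound-induced growth inhibition is calculated against vehicle-treated cells.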

[2] = NCI Yeast Anticancer Drug Screen. Data for the mec2-1 strain (AID 157); settings: S. cerevisiae mec2-1 strain, at 50.0 µM, stronger effect = higher value
How it was run: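 Compounds were applied to mec2-1 yeast cells. Their growth was then compared with that of vehicle-treated cultures to give growth inhibition.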

[3] = NCI Yeast Anticancer Drug Screen. Data for the sgs1 mgt1 strain (AID 161);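 note: 0% = growth of cultures given vehicle only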; settings: S. cerevisiae sgs1 mgt1 strain, at 50.0 µM, stronger effect = higher value
How it was run: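 This yeast growth screen uses a strain with defined DNA-repair lesions; compound-treated growth is compared with vehicle-treated growth.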

[4] = NCI Yeast Anticancer Drug Screen. Data for the cln2 rad14 strain (AID 165);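 note: 0% = growth equal to vehicle treated cultures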; settings: S. cerevisiae cln2 rad14 strain, at 50.0 µM, stronger effect = higher value
How it was run: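 Strain: cln2 rad14 yeast, altered in cell cycle control and DNA damage repair. Read-out: growth inhibition vs vehicle.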

[5] = NCI Yeast Anticancer Drug Screen. Data for the bub3 strain (AID 167); settings: S. cerevisiae bub3 mutant strain, at 50.0 µM, stronger effect = higher value
How it was run: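 Inhibition values come from growth of compound-treated mutant yeast normalised to vehicle-treated controls.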

[6] = NCI Yeast Anticancer Drug Screen. Data for the mlh1 rad18 strain (AID 175); settings: S. cerevisiae mlh1 rad18 strain growth inhibition; at 50.0 µM; stronger effect = higher value
How it was run: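 A repair-deficient yeast strain is exposed to test compound, and growth is scored relative to vehicle-treated controls.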

| Structure (SMILES) | growth inhibition [1] | growth inhibition [2] | growth inhibition [3] | growth inhibition [4] | growth inhibition [5] | growth inhibition [6] |
| --- | --- | --- | --- | --- | --- | --- |
| CCOP(=S)(OCC)N(C)C(=O)Oc1cccc(C(C)C)c1 | 0.95% | -1.05% | 8.95% | -6.1% | -20.4% | 12.2% |
| CO[As](OC)c1ccc(N=Nc2ccc(N(C)C)cc2)cc1 | 98.4% (active) | 99.2% (active) | 98.9% (active) | 98.6% (active) | 99% (active) | 99.2% (active) |
| C[C@@H]1C[C@@]2(O[C@@H]2C)C(=O)O[C@@H]2CCN3CC=C(COC(=O)[C@]1(C)O)[C@H]23 | -4.5% | -16.2% | -7.95% | 13.3% | -4.9% | -75% |
| C#CCOC(=O)C=[N+]=[N-] | -11.7% | -6.75% | -10.6% | 14.7% | 3.85% | -2.1% |
| C=C[CH2][Sn]([CH2]C=C)([c]1ccccc1)[c]1ccccc1 | 47.6% | 18.6% | 28.8% | 6.7% | -7.55% | 16.4% |
| O.O=S(=O)(O)O.[Co+3].[NH2-].[NH2-].[NH2-].[NH2-].[OH-] | 31.2% | 10.7% | 8.6% | 29.2% | 12.4% | 21.5% |
| CCOP(=O)(CC(=O)c1ccccc1)OCC | 10.1% | 1.25% | -18.1% | 0.6% | -1.45% | 20.8% |
| CNC(=O)Oc1cccc2c1C(=O)OC2=O | -2.7% | 4.25% | -6.55% | -25.1% | 2.15% | 7.1% |
| C[C@]12CC[C@H](O)C[C@H]1CC[C@@H]1[C@@H]2CC[C@]2(C)[C@@H](C3=CC(=O)OC3)CC[C@]12O | -3.9% | 12.4% | 5.55% | -56.4% | 15.3% | 8.4% |
| O=C(CCl)N(CCO)CCO | -0.85% | 1.5% | -2.4% | -30.7% | 6.3% | 0.95% |
| COc1ccc2c3c1O[C@]1(C)C34CCN(C)C(C2)C42C=C[C@@]1(OC)c1c(O)ccc(O)c12 | 6.55% | -13.2% | -12.8% | 7.9% | -10.6% | -0.9% |
| COc1ccc(C[As+](c2ccccc2)(c2ccccc2)c2ccccc2)cc1 | 97.8% (active) | 98.3% (active) | 97.4% (active) | 97% (active) | 93% (active) | 97.2% (active) |
| O=C1CC23c4ccccc4N4C(=O)CC5OCC=C6CN1C2CC6C5C43 (stereo unspecified) | 4.1% | -34.5% | -7.15% | 7.9% | 12.8% | 6.8% |
| CC1=NCCN=C(C)C1[N+](=O)[O-] | 6.7% | 10.9% | 39.2% | 0.55% | 2.65% | 24.3% |
| Oc1ccc(C=NCC2CCCC[N-]2)c(O)c1.Oc1ccc(C=NCC2CCCC[N-]2)c(O)c1.[Ni+2] (stereo unspecified) | 7.3% | 8% | 6.55% | 5.15% | 11.2% | -8.4% |
| CC(=O)Nc1ncc2ccccc2c1-c1ccc(NC(=O)CCN(CCCl)CCCl)cc1 | 84.5% (active) | -0.45% | 12.2% | -30.1% | 17.6% | -9.2% |
| CC[C@@]1(O)C(=O)OCc2c1c(Cl)c1n(c2=O)Cc2cc3ccccc3nc2-1 | -21.1% | -23.9% | -5.85% | 17.7% | -28.5% | -70% |
| CCOC(=O)C1(C#N)C(C#N)(C#N)C12CCCCC2 (stereo unspecified) (tested in a mixture with another compound) | 36.5% | 10.1% | 56% | 4.9% | 33.8% | 23.2% |
| COc1ccc(C(c2c(O)c3ccccc3oc2=O)c2c(O)c3ccccc3oc2=O)cc1 | -15.3% | -0.35% | -14.4% | -18.2% | 1% | -0.7% |
| CO[C@H]1C[C@H](O[C@H]2CC[C@]3(C=O)[C@H]4CC[C@]5(C)[C@@H](C6=CC(=O)OC6)CC[C@]5(O)[C@@H]4CC[C@]3(O)C2)O[C@H](C)[C@H]1O[C@@H]1O[C@H](CO)[C@@H](O)[C@H](O)[C@H]1O | 18.4% | -11.1% | 6.2% | 12.2% | 6.9% | 32.3% |
| Cc1cc(N(CCCl)CCCl)ccc1C1N(Cc2ccc(N(C)C)cc2)CCN1Cc1ccc(N(C)C)cc1 | 13.5% | 1.55% | 16.4% | -3.4% | 1.6% | 18.6% |
| COc1ccc(C=C2C(=O)N(C)C(=O)N(C)C2=O)cc1 | 4.8% | 2.1% | -13.2% | 22.3% | 28% | 36.5% |
| COC(=O)C(C)N(CCCl)P(=O)(N1CC1)N1CC1 (stereo unspecified) | 5.4% | 8.2% | 11.4% | 9.1% | 4.35% | 1.85% |

| Structure (SMILES) | growth inhibition [1] | growth inhibition [2] | growth inhibition [3] | growth inhibition [4] | growth inhibition [5] | growth inhibition [6] |
| --- | --- | --- | --- | --- | --- | --- |
| COc1ccc2c(c1O)CNCC2c1ccc(O)cc1O (stereo unspecified) | 0.6% | -12% | -7.25% | -11.9% | -24.8% | -2% |
| O=C1CN=CN1 | -8.85% | 8.85% | -0.45% | -12.6% | -7.5% | -5.3% |
| CCNC(Cc1ccccc1)c1ccco1 (stereo unspecified) | -2.35% | -12.1% | -15.5% | 18.8% | -10.2% | 12.5% |
| COCCCCCC(=O)CP(=O)(OC)OC | -7.15% | -1.4% | -1.2% | -12.9% | -6.4% | 8.95% |
| O=C(O)C(CSC(c1ccccc1)c1ccccc1)N1C(=O)c2ccccc2C1=O (stereo unspecified) | 47.9% | 36.4% | 46.4% | 43.3% | 29.1% | 44.7% |
| COc1cc(CC[N+](C)(C)C)cc(OC)c1OC | 4.95% | 6.1% | 7.85% | 25.2% | 9.5% | 34.7% |
| O=C(CC(=O)C(F)(F)C(F)(F)C(F)(F)F)c1ccco1.[Fe] | 25.3% | 24.7% | 23.6% | 13.6% | 15.7% | 17.9% |
| Cn1c(=O)n(C)c(=O)n(C)c1=O | 3.8% | 6.65% | -5.2% | -1.55% | 14.6% | -12.6% |
| CC1(C)OC2(C)CCC1C(O)C2N1CCCCC1 (stereo unspecified) | -29.6% | -4.15% | -13.4% | 0.75% | -1% | -8.6% |
| COc1ccc([As]=O)cc1[N+](=O)[O-] (stereo unspecified) | 13.2% | 1.15% | 11.1% | 14.2% | -19% | 8.2% |
| CC1(C)C(=O)C=CC2(C)C3CCC4(C)C(O)CCC4(C)C3CCC12 (stereo unspecified) | 9.6% | -10.2% | 7.2% | -30.1% | 13.8% | 20.1% |
| C/C=C1/C[N+]2([O-])CC[C@@]34c5ccc(OC)cc5N(C)[C@H]3C2CC1C4C(=O)OC (stereo partly specified) | 7.65% | -8.05% | -3.1% | -6% | -10.8% | 2.25% |
| O=[N+]([O-])c1cccc2cccc([N+](=O)[O-])c12 | -7.45% | -28.1% | -10.3% | -86.7% | -35% | 11.3% |
| CN(C)CCNC(=O)c1c([N+](=O)[O-])ccc(N(CCCl)CCCl)c1[N+](=O)[O-] | 12.7% | -11.4% | -9.9% | -27.7% | 13.2% | -2.65% |
| OCCBr | -2.95% | -7.7% | -4.65% | -1.05% | -0.7% | -17.9% |
| CCCCN(CCCC)CC(O)c1ccc(Br)cc1 (stereo unspecified) | 33.5% | 15.4% | 54% | 16.7% | 28.9% | 44.1% |
| C1CCC2[N-]CCCC2C1.C1CCC2[N-]CCCC2C1.O=[N+]([O-])O.O=[N+]([O-])O.[Cu+2] (stereo unspecified) | 21.6% | 21.6% | 15.2% | -19.2% | -4.35% | 25.1% |
| Cc1nccc2c1[nH]c1ccc(Br)cc12 | 13.7% | 11.6% | -7.55% | -2% | 9.55% | 1.25% |
| CC(=O)c1ccccc1N=Nc1ccc(N(CCCl)CCCl)cc1 | -9.5% | -5.5% | 0.15% | 18% | 15.2% | -0.05% |
| CC(=O)N[C@@H](C[S-])C(=O)O.O=[N+]([O-])O.[Ag+] | -1.95% | 0.95% | 53.8% | 25.1% | 19.9% | 21.1% |
| Cc1ccc2[nH]c(=S)n(-c3ccc(Cl)cc3)c(=O)c2c1 | 9.3% | 25.5% | 29.9% | 18.8% | 24% | -2.05% |
| O=C(CCl)NC1CCCCC1 | 9.7% | -8.45% | 7.15% | -4.25% | 10.9% | -6.45% |
| CCOP(=O)(Oc1ccc([N+](=O)[O-])cc1)c1cccc(Br)c1 (stereo unspecified) | 41.5% | 19.5% | 54% | 41.3% | 38.5% | 25% |

From PubChem BioAssay (NCI)
